According to PubChem BioAssay (Tox21):
Unmarked numbers belong to inactive results. Inconclusive results are not listed. Entries that show only a call come without a potency. Calls of active or inactive are those of the source. Unless noted, the call rests on the fitted dose curve; in most records, active means well fitted curve in the direction sought with a large enough effect in the repeat runs; inconclusive means weak or mixed curves; inactive means no such curve, though single readings can be large; an effect the other way counts as inactive or inconclusive.

What was measured:
[1] = A CellTox Green Cytotoxicity Assay to monitor cytotoxicity in HepG2 cells - 8 hour (AID 1224890); further: nearly all actives have a fitted effect of over 45% in size
How it was run: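 Measurements at 0, 8, 16, 24, 32 and 40 h of treatment captured CellTox Green fluorescence in HepG2 cells that had been co-plated with reagent and preincubated 5 h at 37 C/5% CO2.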

[2] = qHTS assay to identify small molecule antagonists of the estrogen receptor alpha (ER-alpha) signaling pathway using the BG1 cell line in the presence of 0.1 nM 17-beta-estradiol - cell viability counter screen (AID 1259241); further: nearly all actives have a fitted effect of over 40% in size
How it was run: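 Viability in VM7Luc4E2 cells after 22 hr compound exposure under 0.1 nM 17beta-estradiol stimulation, by CellTiter-Fluor.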

[3] = qHTS assay to identify small molecule antagonists of the androgen receptor (AR) signaling pathway using the MDA cell line in the presence of 0.5 nM R1881 - cell viability counter screen (AID 1259242); further: nearly all actives have a fitted effect of over 45% in size
How it was run: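 Concentration-response screen of compounds for toxicity in MDA-kb2 reporter cells: 16 hr at 37C with 0.5 nM R1881, endpoint live-cell protease fluorescence measured in the reporter wells.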

[4] = target: Estrogen receptor (Homo sapiens) (UniProt P03372); test: qHTS assay to identify small molecule antagonists of the estrogen receptor alpha (ER-alpha) signaling pathway using the BG1 cell line in the presence of 0.1 nM 17-beta-estradiol (AID 1259244); further: nearly all actives have a fitted effect of over 50% in size
How it was run: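 Compounds were tested against 0.1 nM (final) 17beta-estradiol in VM7Luc4E2 cells, which express full-length ER-alpha and an ERE-luciferase reporter; luminescence was recorded following 22 h exposure.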

[5] = qHTS assay to identify small molecule HDAC inhibitors (AID 1259364); further: potency means the concentration at half of the fitted maximal effect;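 further: wild-type HCT-116 cells with endogenous class I/II HDAC activity; nearly all actives have a fitted effect of over 45% in size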
How it was run: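 Screening used wild-type human colon HCT-116 cells incubated overnight, dosed with compounds for 2 hours, and assayed with a homogeneous luminogenic HDAC I/II reagent for 30 minutes at room temperature.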

[6] = qHTS assay to identify small molecule HDAC inhibitors - cell viability counter screen (AID 1259365); further: series mostly up to about 92 µM; nearly all actives have a fitted effect of over 50% in size
How it was run: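 Cytotoxicity was gauged in wild-type HCT-116 cells after a brief 2hr treatment with DMSO-dissolved compounds at 37C and 5% CO2, using CellTiter-Glo luminescence developed for 30min at room temperature.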

[7] = qHTS assay to identify small molecule agonists of the sonic hedgehog signaling (Shh) pathway - cell viability counter screen (AID 1259366); further: nearly all actives have a fitted effect of over 50% in size
How it was run: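 Stable Gli1-Luc NIH/3T3 clone, 2,000 cells/well. Compound exposure 24hr at 37C. Read-out: CellTiter-Fluor fluorescence.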

[8] = qHTS assay to identify small molecule antagonists of the sonic hedgehog signaling (Shh) pathway - cell viability counter screen (AID 1259367); further: nearly all actives have a fitted effect of over 55% in size
How it was run: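 CellTiter-Fluor signal in conditioned medium-stimulated 3T3 Gli1-Luc cells, 23 hr compound exposure, 37C.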

[9] = qHTS assay to identify small molecule agonists of the sonic hedgehog signaling (Shh) pathway (AID 1259368; calls by dose curve;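 further: NIH/3T3-derived 3T3Gli1-Luc cells carrying a stable Gli1-driven firefly luciferase reporter; series mostly up to about 92 µM; nearly all actives have a fitted effect of over 15% in size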)
How it was run: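 Hedgehog pathway agonism scored by increased firefly luciferase luminescence in 3T3Gli1-Luc cells treated 24 hr at 37 C; detection used a 30 min room-temperature reagent incubation.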

[10] = qHTS assay to identify small molecule antagonists of the sonic hedgehog signaling (Shh) pathway (AID 1259369; calls by dose curve; further: nearly all actives have a fitted effect of over 45% in size; further: potency means the concentration at half of the fitted maximal effect)
How it was run: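 NIH/3T3 stable Gli1-Luc clone, 2,000 cells/well, 4hr settle; cpd + conditioned medium 24hr; Luc reagent 30min RT; luminescence.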

[11] = qHTS assay to identify small molecule agonists of the androgen receptor (AR) signaling pathway in the presence of an antagonist - cell viability counter screen (AID 1259379);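 further: MDA-kb2 human breast cancer cells carrying an MMTV luciferase reporter; series mostly up to about 92 µM; nearly all actives have a fitted effect of over 25% in size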
How it was run: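 MDA-kb2 viability measured by CellTiter-Fluor fluorescence in the same wells as the luciferase signal; nilutamide 3.0uM final; 15-point compound titration; 16 hr at 37C.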

[12] = qHTS assay to identify small molecule agonists of the estrogen receptor beta (ER-beta) signaling pathway - cell viability counter screen (AID 1259380); further: nearly all actives have a fitted effect of over 30% in size
How it was run: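 Measured: luminescence from CellTiter-Glo after 30 min at room temperature, added to wells already read for the LiveBLAzer FRET reporter (2 hr substrate); ER-beta-UAS-bla HEK293T cells had 16 hr compound treatment at 37C, 5% CO2.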

[13] = qHTS assay to identify small molecule antagonists of the estrogen receptor beta (ER-beta) signaling pathway - cell viability counter screen (AID 1259382);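 further: HEK293T cells carrying ER-beta-UAS-bla reporter stimulated with estradiol; series mostly up to about 92 µM; nearly all actives have a fitted effect of over 55% in size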
How it was run: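 Readout: luminescence, CellTiter-Glo, same wells as bla assay. System: ER-beta-UAS-bla GripTite HEK293T, 2% charcoal-stripped FBS. Exposure: compounds plus 1nM 17-beta-estradiol, 16 hr, 37C.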

[14] = target: Estrogen receptor (Homo sapiens) (UniProt P03372); test: qHTS assay to identify small molecule agonists of the estrogen receptor alpha (ER-alpha) signaling pathway in the presence of an antagonist (AID 1259383; calls by dose curve; further: top concentration of the series differs between compounds; nearly all actives have a fitted effect of over 15% in size)
How it was run: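 Quantitative HTS confirmation: compounds titrated at 15 concentrations onto estrogen-deprived VM7Luc4E2 cells carrying a four-ERE luciferase construct, with ICI-182,780 present at 10.0nM final. Signal is luminescence after 22hr exposure.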

[15] = target: Estrogen receptor beta (Homo sapiens) (UniProt Q92731); test: qHTS assay to identify small molecule agonists of the estrogen receptor beta (ER-beta) signaling pathway (AID 1259377; active means well fitted activation curve with a large enough effect in the signal ratio in the repeat runs, not every such curve was filed as active; the % refers to the signal ratio)
How it was run: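 Measured by fluorescence intensity from a B/G FRET beta-lactamase substrate (2 h, room temperature) in ER-beta-UAS-bla HEK293T cells treated with DMSO-dissolved compounds for 16 hr at 37C and 5% CO2.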

[16] = target: Estrogen receptor beta (Homo sapiens) (UniProt Q92731); test: qHTS assay to identify small molecule antagonists of the estrogen receptor beta (ER-beta) signaling pathway (AID 1259378; active means well fitted inhibition curve with a large enough effect in the signal ratio in the repeat runs, not every such curve was filed as active; the % refers to the signal ratio)
How it was run: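 Antagonist mode: compounds added to beta-lactamase reporter HEK293T ER-beta-UAS cells stimulated with E2 (1nM final), 16 hr at 37C. LiveBLAzer B/G FRET substrate, 2 hours room temperature, fluorescence read-out.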

[17] = qHTS assay to identify small molecule agonists or antagonists of the thyroid stimulating hormone receptor (TSHR) signaling pathway - wild type cell line counter screen (AID 1259384; calls by dose curve)
How it was run: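 Counter screen in untransfected Hek293: compounds (15-point titration, triplicate) plus phosphodiesterase inhibitor Ro20-1724 added after 18 h plating; 30 min RT. Intracellular cAMP via competitive d2/cryptate immunoassay, 1 h incubation.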

[18] = qHTS assay to identify small molecule phospholipidosis (PLD) inducers (AID 1259344; active means well fitted curve in the direction sought with a large enough effect; an effect the other way counts as inactive or inconclusive)
How it was run: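 Accumulated phospholipid, stained red by LipidTOX during 24 h compound treatment of HepG2 cells at 37 C, is quantified from images as pit number and intensity, normalised per cell using Hoechst-stained nuclei.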

[19] = target: Androgen receptor (Homo sapiens) (UniProt P10275); test: qHTS assay to identify small molecule agonists of the androgen receptor (AR) signaling pathway in the presence of an antagonist (AID 1259381; calls by dose curve; further: nearly all actives have a fitted effect of over 15% in size)
How it was run: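 Luminescent ONE-Glo read, 30min at room temperature, follows 16hr compound exposure (15 concentrations) of MDA-kb2 cells at 37C, 0% CO2, with nilutamide added at 3.0uM final.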

Estrogen receptor (Homo sapiens), sequence (P03372 whole entry, looked up): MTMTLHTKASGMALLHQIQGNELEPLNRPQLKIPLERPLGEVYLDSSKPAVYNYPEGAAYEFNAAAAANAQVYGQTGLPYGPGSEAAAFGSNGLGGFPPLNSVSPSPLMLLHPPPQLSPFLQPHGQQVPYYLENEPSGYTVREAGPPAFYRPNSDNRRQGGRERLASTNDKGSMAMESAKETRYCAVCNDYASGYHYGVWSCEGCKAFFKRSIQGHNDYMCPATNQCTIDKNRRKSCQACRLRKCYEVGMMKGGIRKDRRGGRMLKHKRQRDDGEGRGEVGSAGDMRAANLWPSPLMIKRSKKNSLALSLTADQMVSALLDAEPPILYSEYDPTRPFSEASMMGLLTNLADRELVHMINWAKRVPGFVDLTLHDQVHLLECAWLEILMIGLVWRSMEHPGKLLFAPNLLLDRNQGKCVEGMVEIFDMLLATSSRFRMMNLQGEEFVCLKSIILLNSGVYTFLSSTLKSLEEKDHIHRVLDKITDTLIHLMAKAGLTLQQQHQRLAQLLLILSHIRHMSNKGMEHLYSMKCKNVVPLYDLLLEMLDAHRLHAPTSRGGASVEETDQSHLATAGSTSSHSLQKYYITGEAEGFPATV
Estrogen receptor beta (Homo sapiens), sequence (Q92731 whole entry, looked up): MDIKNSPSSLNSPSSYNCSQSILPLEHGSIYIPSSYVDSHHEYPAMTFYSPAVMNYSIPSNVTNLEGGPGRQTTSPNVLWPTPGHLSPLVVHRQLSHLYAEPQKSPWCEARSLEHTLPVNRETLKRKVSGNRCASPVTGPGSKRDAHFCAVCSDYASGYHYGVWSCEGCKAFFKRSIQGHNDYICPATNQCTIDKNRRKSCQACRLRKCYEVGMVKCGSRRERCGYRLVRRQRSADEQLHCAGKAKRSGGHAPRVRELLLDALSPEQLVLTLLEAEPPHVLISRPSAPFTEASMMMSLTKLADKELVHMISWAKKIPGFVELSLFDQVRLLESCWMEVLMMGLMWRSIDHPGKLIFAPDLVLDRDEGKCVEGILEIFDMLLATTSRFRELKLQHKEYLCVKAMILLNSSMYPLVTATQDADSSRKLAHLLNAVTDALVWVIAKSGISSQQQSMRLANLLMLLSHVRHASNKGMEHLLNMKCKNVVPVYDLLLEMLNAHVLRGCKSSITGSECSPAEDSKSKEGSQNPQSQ
Androgen receptor (Homo sapiens), sequence (P10275 whole entry, looked up): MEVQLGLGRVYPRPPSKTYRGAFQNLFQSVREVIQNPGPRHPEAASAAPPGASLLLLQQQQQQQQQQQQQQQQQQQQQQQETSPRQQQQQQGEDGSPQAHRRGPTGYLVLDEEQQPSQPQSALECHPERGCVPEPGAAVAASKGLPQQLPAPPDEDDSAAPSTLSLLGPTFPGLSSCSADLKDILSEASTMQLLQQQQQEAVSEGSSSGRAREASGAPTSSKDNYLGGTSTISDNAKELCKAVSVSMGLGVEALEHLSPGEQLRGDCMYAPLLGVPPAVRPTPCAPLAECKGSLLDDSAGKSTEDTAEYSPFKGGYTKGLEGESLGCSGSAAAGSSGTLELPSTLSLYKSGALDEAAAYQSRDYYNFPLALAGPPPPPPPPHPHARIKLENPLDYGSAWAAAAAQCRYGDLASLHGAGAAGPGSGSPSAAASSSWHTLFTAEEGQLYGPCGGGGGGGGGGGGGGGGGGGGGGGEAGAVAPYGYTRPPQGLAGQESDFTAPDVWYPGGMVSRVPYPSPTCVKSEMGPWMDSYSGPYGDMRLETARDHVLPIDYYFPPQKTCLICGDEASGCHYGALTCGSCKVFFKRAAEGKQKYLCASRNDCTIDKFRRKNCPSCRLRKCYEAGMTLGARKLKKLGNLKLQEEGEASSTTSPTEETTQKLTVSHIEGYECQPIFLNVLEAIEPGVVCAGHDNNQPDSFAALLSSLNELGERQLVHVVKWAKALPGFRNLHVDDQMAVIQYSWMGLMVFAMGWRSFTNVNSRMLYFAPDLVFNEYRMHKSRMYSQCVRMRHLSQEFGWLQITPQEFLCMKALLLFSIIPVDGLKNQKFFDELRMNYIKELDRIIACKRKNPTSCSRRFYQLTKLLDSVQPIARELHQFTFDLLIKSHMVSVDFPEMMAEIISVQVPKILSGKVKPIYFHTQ

Compound	Potency [1]	Potency [2]	Potency [3]	Potency [4]	Potency [5]	outcome [6]	Potency [7]	Potency [8]	Potency [9]	Potency [10]	Potency [11]	Potency [12]	Potency [13]	Potency [14]	Potency [15]	Potency [16]	outcome [17]	Potency [18]	Potency [19]
CNc1ccccc1	inactive	inactive	inactive	inactive	inactive	inactive	inactive	inactive	inactive	inactive	inactive	inactive	inactive	inactive					
CC1(C)C(=O)NC(=O)N1CO	inactive	inactive	inactive	inactive	inactive		inactive	inactive	inactive	inactive	inactive		inactive	inactive	inactive	inactive	inactive		
COc1ccc(/C=C/c2cc(OC)cc(=O)o2)cc1	inactive	inactive	inactive	inactive	6.26 µM (active)	inactive		inactive		inactive	inactive	inactive	inactive	inactive	inactive	inactive			
N#CCCCC(C#N)CCC#N (stereo not drawn)	inactive	inactive	inactive	inactive	inactive	inactive	inactive	inactive	inactive	inactive		inactive	inactive	inactive			inactive		
CCc1ccc(C(=O)C(C)CN2CCCCC2)cc1 (stereo not drawn)	inactive	inactive	inactive		inactive	inactive	inactive	inactive	inactive	inactive	inactive	inactive	inactive				inactive	inactive	
C(/C=C/C=C/Nc1ccccc1)=Nc1ccccc1	inactive	inactive	inactive	inactive	inactive	inactive	inactive		inactive			inactive	inactive	inactive	inactive	inactive			
Cc1ccc(NC=O)c(C)c1	inactive	inactive	inactive	inactive	inactive	inactive	inactive	inactive	inactive	inactive		inactive	inactive	inactive			inactive		
O=C(OCCN1CCOCC1)c1cccnc1Nc1cccc(C(F)(F)F)c1	inactive	inactive	inactive	inactive	inactive	inactive	inactive	inactive	inactive	inactive	inactive		inactive				inactive		inactive
CCOC(=O)CC(O)(CC(=O)OCC)C(=O)OCC	inactive	inactive	inactive	inactive	inactive		inactive	inactive	inactive	68.6 µM (active)	inactive	inactive	inactive	inactive	inactive	inactive	inactive		
